Measurements published in paper PMC4336329 (PLoS ONE, 2015).
About 14,000 (4.5%) of roughly 310,000 compounds showed an effect of 50% or more. Effects have a minus sign here. For the sample, strong results were picked, then their nearest neighbours and some compounds at random.

target: human ether-à-go-go-related gene (hERG) potassium channel (human, UniProt Q12809); test: primary screen, population patch clamp on CHO cells stably expressing hERG; higher = less effect of the substance
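Further: peak tail current of the secondary pulse compared with the same well before compound.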

human ether-à-go-go-related gene (hERG) potassium channel, sequence (Q12809 whole entry, looked up): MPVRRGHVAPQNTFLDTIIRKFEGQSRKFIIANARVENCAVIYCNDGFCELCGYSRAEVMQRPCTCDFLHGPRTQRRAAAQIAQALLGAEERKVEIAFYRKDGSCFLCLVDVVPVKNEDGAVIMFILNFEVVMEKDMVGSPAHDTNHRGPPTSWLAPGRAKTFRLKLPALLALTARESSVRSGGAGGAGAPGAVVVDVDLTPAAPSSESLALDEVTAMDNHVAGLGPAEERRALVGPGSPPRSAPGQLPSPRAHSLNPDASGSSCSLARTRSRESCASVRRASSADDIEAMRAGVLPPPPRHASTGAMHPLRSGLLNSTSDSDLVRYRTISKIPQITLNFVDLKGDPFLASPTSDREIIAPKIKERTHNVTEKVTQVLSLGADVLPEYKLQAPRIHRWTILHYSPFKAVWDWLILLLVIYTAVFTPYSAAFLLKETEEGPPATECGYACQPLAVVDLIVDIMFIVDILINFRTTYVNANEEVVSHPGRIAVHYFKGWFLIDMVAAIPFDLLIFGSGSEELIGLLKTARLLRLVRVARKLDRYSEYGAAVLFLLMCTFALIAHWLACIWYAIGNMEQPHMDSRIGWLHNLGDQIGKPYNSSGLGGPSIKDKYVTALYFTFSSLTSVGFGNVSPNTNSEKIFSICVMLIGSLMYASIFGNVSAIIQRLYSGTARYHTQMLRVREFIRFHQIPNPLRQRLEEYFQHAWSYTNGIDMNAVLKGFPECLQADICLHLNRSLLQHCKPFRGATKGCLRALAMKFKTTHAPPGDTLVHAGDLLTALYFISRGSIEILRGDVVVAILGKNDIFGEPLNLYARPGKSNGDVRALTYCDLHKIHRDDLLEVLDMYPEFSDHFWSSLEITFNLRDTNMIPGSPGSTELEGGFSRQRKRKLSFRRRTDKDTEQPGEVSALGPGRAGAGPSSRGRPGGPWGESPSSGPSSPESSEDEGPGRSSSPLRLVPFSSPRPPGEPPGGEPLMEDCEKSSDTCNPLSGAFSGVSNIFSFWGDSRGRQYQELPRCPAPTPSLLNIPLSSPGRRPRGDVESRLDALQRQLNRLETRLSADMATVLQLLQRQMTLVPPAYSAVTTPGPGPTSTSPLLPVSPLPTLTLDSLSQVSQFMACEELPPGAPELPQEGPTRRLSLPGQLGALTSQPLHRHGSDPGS

Structure (SMILES) | hERG current change (%, negative = inhibition) at 10uM
Cc1ccc(-c2nn(Cc3ccccc3)cc2C=O)cc1C | -13.9%
O=C(CSCc1ccccc1)Nc1ccccc1 | 8.79%
CCOC(=O)CSc1nnc(Cc2ccccc2)n1CC1CCCO1 (stereo not shown) | 5%
CCOCCCNC(=O)Cn1cnc2c(cnn2-c2ccc(C)c(C)c2)c1=O | 3.91%
O=C(CNC(=O)OCc1ccccc1)NC1CCCCCCC1 | -2.67%
CN(CC(=O)Nc1ccc(F)cc1)C(=O)COC(=O)CSc1ccc(F)cc1 | -16%
CC(C)Cn1c(N)c(C(=O)COC(=O)c2ccccc2F)c(=O)n(C)c1=O | -14.7%
CN1CCc2c(C#N)c(N3CCCCC3)nc(NCc3ccccc3)c2C1 | -2.02%
O=C(c1ccc(OC2CCN(C/C=C/c3ccccc3)CC2)cc1)N1CCCC1 | -75.7%
CN(Cc1ccccc1)Cc1nc2c(c(=O)n(C)c(=O)n2C)n1Cc1ccc(Cl)cc1 | -30.1%
COC(=O)c1ccc(CN(c2ccccn2)S(=O)(=O)c2ccccc2)cc1 | 14.1%
CCOC(=O)C1(Cc2ccc(Cl)cc2)CCN(C(C)Cc2ccc(O)c(OC)c2)CC1 (stereo not shown) | -70.8%
CCCCn1nc(C(=O)Nc2cccc(C(=O)NC3CC3)c2)c2ccccc2c1=O | -82.6%
COc1ccc(C(=O)N/C(=C\c2ccco2)C(=O)NCCCn2ccnc2)cc1 | -19.7%
Cl.NCCSC1CC(=O)N(Cc2ccc(F)cc2)C1=O (stereo not shown) | -20.4%
O=C(NCCN1CCN(c2ccccc2Cl)CC1)Nc1ccccc1 | -34.1%
O=C(N1CCOCCOc2ccccc2OCCOCC1)C(F)(F)F | 6.2%
O=C(CC1SC(N2CCCCC2)=NC1=O)Nc1cccc(C(F)(F)F)c1 (stereo not shown) | 12.3%
COc1ccc(S(=O)(=O)N2CCc3ccccc32)cc1C(=O)N1CCOCC1 | -0.239%
CCOC(=O)N1CCN(C(=O)C2CCCN(S(=O)(=O)c3cc(C)ccc3OC)C2)CC1 (stereo not shown) | -5.57%
COc1cccc2c1OCC(C(=O)OCc1cccnc1)=C2 | -17.4%
Cc1cc(C)cc(-n2ncc3c2CCCC3NC(=O)c2csnn2)c1 (stereo not shown) | -110%
Cc1cc(C)n(C(C)CC(=O)Nc2ccc(-c3ccno3)cc2)n1 (stereo not shown) | 1.47%
CCc1cc2c(=O)n(Cc3ccco3)c(SCC(=O)N3CCCc4ccccc43)nc2s1 | -23.4%
COC(C/C=C\[C@@H](O)[C@H](C)OCc1ccccc1)OC | 25.7%
